# Screening data as filed in PubChem BioAssay.
# Rows were chosen to be rich in hits. Some 0.27% of all compounds tested hit in one or more screens of this group.
# BCR signal inh: inhibitors of chronic active B-cell receptor signaling | Potency, µM (series often up to 46.1 µM), for inactives: at the highest dose activity change, negative = inhibition, usual class: inhibitors | AID 493014 | ABC-DLBCL IkBa-CBG/CBR reporter, luminescence ratio, 4 h | hit rate 0.05% among 340,000; active = well fitted inhibition curve with a large enough effect in the signal ratio, with a control signal flat, not every such curve was filed as active; inconclusive = small, poorly fitted or top-dose-only effect, or effect the other way, or a change in a side signal; the % refers to the signal ratio;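 also: plate controls were basal doxycycline-induced cells for no effect and cells given 10 µM MG132 for full effect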
#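 Concentration-response series (up to 46 uM) were applied to TMD8 dual-reporter cells for 4 h at 37C with doxycycline. Green/red ratio, after filter-overlap correction, defined %Activity; red signal alone was normalised to basal cells and zero luminescence.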
# B2AR arrestin: beta2AR (human) beta-arrestin recruitment activity; P07550; beta-arrestin recruitment to beta2AR, cell-based reporter; Potency, µM (highest dose often 46.1 µM), inactives show top-dose activation, hits mostly activators; hit rate 0.02% among 330,000; AID 492947;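 also: 0% = DMSO controls and full agonism = EC100 isoproterenol or metaproterenol; nearly all actives have a fitted effect of over 65% in size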
# Tb PFK inh-1: T. brucei PFK enzyme inhibition. T. brucei PFK, ADP-Glo luminescence. hit rate 0.17% among 330,000. O15648. Potency, µM (series often up to 57.5 µM), for inactives: at the highest dose activity, negative = inhibition, hits mostly inhibitors;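 also: 0% = uninhibited 1x PFK enzyme wells and -100% = no-enzyme wells; nearly all actives have a fitted effect of over 60% in size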
#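 PFK 1.25 nM, F6P 0.5 mM, ATP 0.1 mM, 0.1 M TEA pH 8.0, 5 mM MgCl2, 0.01% Tween20, 0.1% BSA; 45 min RT. ADP-Glo readout. qHTS titration up to 57 uM; curves fitted, compounds curve-classed.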
# MBNL1 CUG block: MBNL1-poly(CUG) RNA binding inhibition; hit rate 0.036% among 280,000; Q9NR56; Potency, µM (titrated, usually from 57.5 µM), without a hit: at the top dose activity change, negative = inhibition, most hits filed as inhibitors; AID 2675; TR-FRET MBNL1-His/biotin-(CUG)12 binding, 665/545 ratio; active = well fitted inhibition curve with a large enough effect in the signal ratio, with a control signal flat, not every such curve was filed as active; inconclusive = small, poorly fitted or top-dose-only effect, or effect the other way, or a change in a side signal; inactive = no such curve, though single readings can be large or run the other way; the % refers to the signal ratio; also: % is scaled to controls: 0 for no effect and ±100 for the full control effect
# Target sequence (Q9NR56 whole entry, looked up): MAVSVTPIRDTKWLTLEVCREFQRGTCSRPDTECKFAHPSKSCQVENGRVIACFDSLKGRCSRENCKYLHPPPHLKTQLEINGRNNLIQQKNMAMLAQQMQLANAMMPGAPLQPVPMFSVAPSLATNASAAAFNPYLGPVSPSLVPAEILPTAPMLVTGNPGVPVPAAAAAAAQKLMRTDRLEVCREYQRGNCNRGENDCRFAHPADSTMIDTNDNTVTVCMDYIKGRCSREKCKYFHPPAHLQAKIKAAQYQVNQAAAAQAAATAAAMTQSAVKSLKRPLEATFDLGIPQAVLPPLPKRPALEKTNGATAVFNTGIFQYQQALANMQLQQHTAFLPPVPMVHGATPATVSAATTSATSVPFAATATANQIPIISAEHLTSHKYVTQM
#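 Compounds (final 92 nM to 58 uM) are added to His-tagged MBNL1 and biotin-(CUG)12, then terbium anti-His antibody and streptavidin-XL665 (5 nM final). After 60 min at room temperature, the 665/545 nm ratio is read.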
# TbPFK ATP: orthogonal confirmation of T. brucei phosphofructokinase inhibitors; shares compounds with Tb PFK inh-1; Tb PFK enzyme, ATP depletion, Kinase-Glo Plus luminescence; Potency, µM (doses to about 57.5 µM), for inactives: top-dose inhibition; hit rate 47% among 1,100; calls by dose curve; also: nearly all actives have a fitted effect of over 60% in size
# Tb PFK inh-2: T. brucei PFK enzyme inhibition, hit validation; Potency, µM (series often up to 57.5 µM), for inactives: top-dose activity change, negative = inhibition, most hits filed as inhibitors; shares compounds with Tb PFK inh-1; purified T. brucei PFK, ADP-Glo luminescence, 45 min; hit rate 41% among 1,100; AID 504637;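 also: plate controls were full PFK enzyme control for no effect and no enzyme control for full effect; nearly all actives have a fitted effect of over 60% in size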
# An asterisk follows results filed as active; ? = inconclusive; . = not tested or not shown; [ ] = dose if it differs, or a comment. Unless noted, calls follow the shape of the dose curve; as a rule, active = well fitted curve in the direction sought with a large enough effect; inconclusive = small, poorly fitted or top-dose-only effect, or another doubt; inactive = no such curve, though single readings can be large; an effect the other way counts as inactive or inconclusive. Potency is read from the fitted curve at half-maximal effect.
SMILES,BCR signal inh,B2AR arrestin,Tb PFK inh-1,MBNL1 CUG block,TbPFK ATP,Tb PFK inh-2
CCN(CC)CCCNC(=O)c1ccc2c(c1)NC(=O)C(CS(=O)(=O)Cc1ccc(F)cc1Cl)N2 (stereo not given),3.2%,.,.,.,.,.
O=[N+]([O-])c1ccc(CNc2ccc(Cl)cc2)s1,?,?,26.9µM*,?,12µM*,26.9µM*
COc1ccc(-c2noc(CN(C)CCC3CCCCO3)n2)cc1 (stereo not given),13.9%,0.2%,5.5%,-5.0%,.,.
Cc1ccc(S(=O)(=O)NC(C)C(=O)Nc2cccc([N+](=O)[O-])c2)cc1 (stereo not given),-2.9%,0.0%,-1.4%,?,.,.
CCNS(=O)(=O)c1ccc(NC(=O)Cn2cc([N+](=O)[O-])cn2)cc1,1.8%,0.4%,12µM*,7.3%,12µM*,?
CC(C)N(C(=O)[C@H]1C[C@H](CC(=O)NCCCn2ccnc2)C(=O)N2CCc3c([nH]c4ccc(Cl)cc34)[C@]12C)C(C)C,-5.9%,-0.4%,4.3%,.,.,.
CCc1ccc(OC(=O)c2sc3ncn(Cc4cccc(F)c4)c(=O)c3c2C)cc1,10.8%,.,.,.,.,.
CC(C)[C@H](NC(=O)[C@@H]1Cc2ccccc2CN1C(=O)OC(C)(C)C)C(=O)NCC1CCCO1 (stereo not given in full),-0.3%,-1.1%,2.0%,1.2%,.,.
COc1cccc(CNc2ccc(F)c([N+](=O)[O-])c2)c1O,-7.2%,0.0%,?,?,19µM*,30.1µM*
CCNc1nc(NCC)n2c(SCC(=O)Nc3ccc(F)cc3)nnc2n1,0.0%,-0.3%,?,.,.,.
COc1ccc2cc(C[C@@H]3CC[C@@H](CNC(N)=O)O3)ccc2c1,?,-0.1%,4.9%,.,.,.
CC(=O)c1cc(Cc2csc(C(C)=O)c2)cs1,?,0.2%,26.9µM*,-1.1%,13.5µM*,30.1µM*
C=CCc1c(C)nc2nc(SCC(=O)Nc3ccccc3CC)nn2c1C,-1.9%,.,.,.,.,.
O=C1CC(N2CCN(Cc3ccccc3)CC2)C(=O)N1 (stereo not given),1.2%,-0.2%,-1.0%,-2.0%,.,.
Cc1cc(NS(=O)(=O)c2ccc(NC(=O)COc3ccc(Cl)cc3Cl)cc2)no1,3.8%,-1.1%,2.69µM*,-3.3%,1.51µM*,1.69µM*
CCc1cccc(C)c1NC(=O)c1nc2ccccc2nc1N1CCCCC1,15.6%,.,.,.,.,.
O=C(NC(=S)N1CCCCC1CO)c1cccs1 (stereo not given),?,0.0%,-23.1%,.,.,.
CC1=CN(S(=O)(=O)c2ccc(C)cc2)C[C@@H]2[C@H]3CC[C@H](C3)[C@H]12,5.1%,-0.4%,-2.8%,.,.,.
NS(=O)(=O)c1ccc(NC(=S)NC2CCCC2)cc1,?,-0.5%,?,.,8.6%,-0.1%
O=c1cc(-c2ccc(O)c(O)c2)oc2cc(O[C@@H]3O[C@H](CO)[C@@H](O)[C@H](O)[C@H]3O)cc(O)c12,6.1%,0.3%,?,.,?,?
COc1cc(NC(=O)Cn2cnc3c(SC)nc(N)nc32)cc(OC)c1OC,?,5.7%,20.6%,.,.,.
CS(=O)(=O)c1ccc(C(=O)Nc2nc(-c3ccco3)c(-c3ccco3)s2)cc1,29.1%,-0.6%,?,.,.,.
CC1=C(C(=O)Nc2ccccc2)C(c2ccc[nH]2)n2ncnc2N1 (stereo not given),?,-0.4%,?,.,?,-13.3%
CC(C)n1ncc2c(C(=O)Nc3ccc(S(N)(=O)=O)cc3)cc(C3CC3)nc21,?,2.4%,?,.,-33.1%,?
C[C@](N)(Cc1ccc(O)c(O)c1)C(=O)O,-0.4%,0.1%,?,?,?,?
SMILES,BCR signal inh,B2AR arrestin,Tb PFK inh-1,MBNL1 CUG block,TbPFK ATP,Tb PFK inh-2
CC(Nc1cccc([N+](=O)[O-])c1)C(=O)Nc1ccc(S(=O)(=O)N2CCCC2)cc1 (stereo not given),?,-0.2%,?,.,?,?
c1ccc(-c2csc(-n3cnnn3)n2)cc1,3.7%,0.2%,?,1.7%,?,-24.3%
CC(NC(=O)COC(=O)CNC(=O)C1CCCCC1)c1ccccc1 (stereo not given),7.1%,-0.4%,2.5%,.,.,.
C[C@H](CO)N1C[C@H](C)[C@@H](CN(C)C(=O)Nc2ccc3c(c2)OCO3)Oc2ccc(NS(=O)(=O)c3cn(C)cn3)cc2C1=O,0.0%,0.0%,4.7%,.,.,.
CCN(c1ccccc1)S(=O)(=O)c1ccc(C(=O)N2CCN(c3ccccc3)CC2)cc1,2.2%,0.1%,9.4%,.,.,.
C=CCNc1nc(C(=O)OCC(=O)c2ccccc2)cs1,6.8%,0.2%,8.49µM*,34.8%,7.1%,-7.5%
O=C(Cc1ccc2c(c1)OCCO2)Nc1cccc(S(=O)(=O)N2CCOCC2)c1,-7.8%,-1.0%,-0.1%,.,.,.
Cc1cc(NC(=O)C(C)SCC(=O)N(C)Cc2c(F)cccc2Cl)no1 (stereo not given),-0.1%,4.5%,-1.7%,.,.,.
O=C(c1cc(-c2ccco2)nc2ccccc12)N1CCN(Cc2ccccc2)CC1,-2.2%,-0.2%,-4.8%,.,.,.
Cc1ccc(O)c(NC2=C(Cl)C(=O)N(Cc3ccccc3)C2=O)c1,?,-0.7%,23.9µM*,11.8%,10.7µM*,19µM*
COC(=O)c1ccc(-c2noc(CN(C)CCC3CCCCO3)n2)cc1 (stereo not given),?,0.0%,?,0.2%,3.5%,?
O=C(Nc1ncc(Cc2cccc(Cl)c2Cl)s1)C1CCCO1 (stereo not given),1.8%,0.6%,-3.4%,-12.2%,.,.
COc1cc(CNc2ccccc2)c([N+](=O)[O-])cc1OC,?,-0.5%,0.7%,?,.,.
O=C(C(=O)N1CCOCC1)c1cn(CC(=O)N2CCc3ccccc3C2)c2ccccc12,-0.5%,-0.1%,?,-6.5%,?,?
COC(=O)C(N)Cc1ccc(O)c(O)c1 (stereo not given),?,-0.3%,0.7%,2.5%,.,.
O=C(NC(=S)NCc1ccccc1Cl)c1cccs1,5.6%,11.9%,6.0%,.,.,.
Cc1cccc(N2C(=O)N(Cc3cccc(C#N)c3)c3ccccc3S2(=O)=O)c1,-0.8%,.,.,.,.,.
O=C(Cc1ccc(Br)cc1)Nc1ccc(S(=O)(=O)N2CCCC2)cc1,-9.8%,-0.1%,19µM*,3.2%,10.7µM*,21.3µM*
